Source: PubChem BioAssay (National Center for Advancing Translational Sciences (NCATS))
DT40 TDP1 CPT = qHTS for Inhibitors of human tyrosyl-DNA phosphodiesterase 1 (TDP1): qHTS in cells in presence of CPT; Potency, µM (highest dose often 46.2 µM), without a hit: at the top dose activity change, negative = growth inhibition, usual class: inhibitors; 420,000 compounds, 12% hits; AID 686979, 2013; chicken DT40 Tdp1-/-;hTDP1 cells + 20 nM CPT, ATP luminescence, 48 h; also: % is scaled to controls: 0 for no effect and ±100 for the full control effect; nearly all actives have a fitted effect of over 55% in size
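Chicken DT40 Tdp1-/- cells complemented with human TDP1, 400 cells/well, exposed to compounds plus 20 nM camptothecin for at least 48 h at 37 C; viability read as ATP content by CellTiter-Glo luminescence.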
HepG2 tox = qHTS for Inhibitors of TGF-b: Cytotox Counterscreen. HepG2 CAGA-GFP viability, ATP luminescence, 18 h. Potency, µM (top dose mostly 46.1 µM), for inactives: top-dose activity change, negative = cytotoxicity, actives largely listed as cytotoxic. 410,000 compounds, 0.76% hits. AID 588856, 2011
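HepG2 CAGA-GFP cells (1000/well, DMEM with 1% FBS) received compound, then TGF-beta at 500 pg/mL final, and were incubated 18 hours at 37 degrees C. Viability was read by CellTiter-Glo luminescence. Media-only wells were set as complete cell-killing and DMSO as no toxicity.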
HT1080 IDH1KD tx = qHTS for induction of synthetic lethality in tumor cells producing 2HG: qHTS for the HT-1080-IDH1KD cell line; HT-1080 IDH1 knockdown viability, ATP luminescence, 48 h; Potency, µM (highest dose often 46.1 µM), for inactives: top-dose activity, negative = toxicity, actives largely listed as cytotoxic; 360,000 compounds, 2% hits;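 also: 0% = DMSO wells and -100% = cell-free medium wells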
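HT-1080-IDH1KD cells (IDH1 knocked down), 750/well in RPMI with 5% FBS, treated with compound 48 h at 37 degrees C. Viability by CellTiter-Glo luminescence, normalised to DMSO and no-cell wells; concentration-response curves classed.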
HT1080NT lethal = qHTS for induction of synthetic lethality in tumor cells producing 2HG: qHTS for the HT-1080-NT fibrosarcoma cell line; Potency, µM (titrated, usually from 46.1 µM), for the others: top-dose activity, negative = less viability, actives largely listed as cytotoxic; HT-1080-NT fibrosarcoma viability, CellTiter-Glo ATP luminescence, 48 h; 360,000 compounds, 1.6% hits;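 also: NT is the 2HG producing partner of a matched IDH1 knockdown line; 0% = DMSO-treated cells and -100% = media-only wells without cells; nearly all actives have a fitted effect of over 55% in size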
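A 48-hour cytotoxicity screen used HT-1080-NT cells plated 2 hours before compound delivery. ATP-based CellTiter-Glo luminescence measured viability, normalized to DMSO and no-cell controls.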
TDP1 cell noCPT = qHTS for Inhibitors of human tyrosyl-DNA phosphodiesterase 1 (TDP1): qHTS in cells in absence of CPT | DT40 Tdp1-/- hTDP1 cells, no CPT, ATP luminescence, 48 h | AID 686978, 2013 | 420,000 compounds, 15% hits | Potency, µM (doses to about 46.2 µM), inactives show at the highest dose activity change, negative = growth inhibition, most hits filed as inhibitors; also: % is scaled to controls: 0 for no effect and ±100 for the full control effect; nearly all actives have a fitted effect of over 55% in size
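Compound effects on proliferation are scored in DT40 Tdp1-/-;hTDP1 cells in the absence of CPT. ATP levels (CellTiter-Glo luminescence) are recorded after a ≥48 hr, 37 °C incubation.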
TGFb inhibitor = qHTS for Inhibitors of TGF-b. HepG2 CAGA-GFP TGF-b/SMAD3 reporter, GFP fluorescence, 18 h; TGF-beta stimulated, 500 pg/mL final. Potency, µM (series often up to 46.1 µM), without a hit: at the top dose activity, negative = inhibition, actives largely listed as inhibitors. 410,000 compounds, 1.2% hits; also: % is scaled to controls: 0 for no effect and ±100 for the full control effect; nearly all actives have a fitted effect of over 65% in size
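GFP signal (ex488/em500-530) from TGF-beta-stimulated HEPG2 CAGA-GFP cells, 500 pg/mL final, 18 h at 37 degrees C in DMEM plus 1% FBS, normalized to unstimulated and DMSO-stimulated controls.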
* marks the source's active call; other numbers are inactive results; ? = inconclusive; . = no result given. This is a sample that favours compounds with a hit; in the whole collection about 17% have one here. Calls follow the shape of the dose curve; as a rule, active = well fitted curve in the direction sought with a large enough effect; inconclusive = small, poorly fitted or top-dose-only effect, or another doubt; inactive = no such curve, though single readings can be large; an effect the other way counts as inactive or inconclusive. Potency is read from the fitted curve at half-maximal effect.

SMILES	DT40 TDP1 CPT	HepG2 tox	HT1080 IDH1KD tx	HT1080NT lethal	TDP1 cell noCPT	TGFb inhibitor
CNC[C@H](CC1CCCCC1)NC[C@H](CO)NCC1(c2ccccc2)CC1	?	-58%	?	?	21µM*	?
COC(=O)[C@]12CCCCC=C1N(Cc1ccc(Cl)cc1Cl)C(=O)[C@H](CC(=O)NCc1ccc(C)o1)C2	?	.	?	?	16µM*	.
S=C(NC1CCCCC1)NC1CC2CCC(C1)N2Cc1ccccc1 (stereo unspecified)	?	-21%	-9%	1%	18µM*	-1%
CCc1nccn1-c1cc(C(C)(C)C)nc2c(-c3ccc(Cl)cc3)cnn12	?	0%	12%	12%	18µM*	-14%
COc1ccccc1NC(=O)Nc1nc(C(N)Cc2ccccc2)cs1 (stereo unspecified)	23µM*	-62%	?	23µM*	18µM*	?
Cc1ccc(C)n1-n1c(C)nc2scc(-c3cccs3)c2c1=O	?	-4%	-6%	-11%	18µM*	-4%
CC(C)C1NC2(C(=O)c3ccccc3C2=O)C2C(=O)N(c3ccc(F)cc3)C(=O)C12 (stereo unspecified)	26µM*	0%	-4%	-4%	26µM*	28%
Cn1[nH]c2c(c1=O)[C@H](c1ccc(F)cc1)O[C@H](CCc1ccccc1)C2	-20%	-29%	8%	3%	?	?
Cc1ccccc1N1C(=O)N(c2cccc(C(F)(F)F)c2)C2CS(=O)(=O)CC21 (stereo unspecified)	-18%	-10%	2%	1%	2%	8%
CC(C)N(C#N)c1nc(N2CCOCC2)nc(N2CCOCC2)n1	21µM*	-3%	-10%	-10%	10µM*	4%
C=CCn1c2ccccc2c2nnc(SCCCn3c(=O)[nH]c4ccccc43)nc21	?	-29%	16µM*	?	13µM*	-27%
CCOc1cc(C(=O)Nc2cc3c(cc2N2CCCC2)n(C)c(=O)n3C)cc(OCC)c1OCC	-7%	-9%	0%	-3%	12%	5%
Cc1c(C(=O)N(C)C)sc2c1c(=O)n(-c1ccc(Cl)c(Cl)c1)c(=O)n2Cc1ccc(F)cc1	?	4%	.	.	?	-19%
CN(C(=O)c1cccc(NC(=O)Cc2ccc(NC(=O)C3CCN(C(=O)CCc4ccccc4)CC3)cc2)c1)C1CC1	16µM*	-6%	4%	0%	10µM*	?
CCN(C)C1CN(Cc2cn(CCCC(=O)OC)nn2)S(=O)(=O)C1 (stereo unspecified)	-8%	.	1%	24%	-1%	.
CC(C)Oc1ccc(CNC(=O)c2ccc(NC(=O)N3CCSc4ncccc43)cc2)cc1	?	-19%	.	.	?	0%
CCCOc1ccc(CNC(=S)Nc2ccccc2)cc1Cl	?	-20%	-28%	-17%	16µM*	0%
O=C1N=C(N2CCOCC2)S/C1=C/c1ccc(-c2ccc(F)cc2)o1	?	-37%	?	-29%	21µM*	13%
COc1cc([N+](=O)[O-])ccc1-c1ccc(/C=N\n2cnnc2)o1	1.6µM*	3%	8%	6%	1.8µM*	26%
Cc1nc2cc(C(=O)O)ccc2n1-c1ccc(C(C)C)cc1	2%	-3%	.	.	-11%	-10%
COc1ccc(CN(C(=O)c2cccc(OC)c2)C2CCS(=O)(=O)C2)cc1 (stereo unspecified)	17%	-19%	10%	8%	5%	5%
O=C1CSC2(C(=O)N3CCCc4cccc2c43)N1c1cccc(C(F)(F)F)c1 (stereo unspecified)	21µM*	-1%	1%	-5%	?	?
CCCNC(=O)CCc1c(C)nc2nc(CNC(=O)c3ccccc3)nn2c1C	14%	-36%	.	.	-4%	1%
Cc1ccccc1C(=O)Nc1nnc(-c2ccco2)s1	-28%	3%	-11%	1%	?	11%
Nc1nc(SCc2ccccc2Cl)nc2nc3c(cc12)CCCC3	?	-3%	5%	-1%	-8%	1%
SMILES	DT40 TDP1 CPT	HepG2 tox	HT1080 IDH1KD tx	HT1080NT lethal	TDP1 cell noCPT	TGFb inhibitor
COc1ccc(CCNC(=S)NC2CCN(Cc3ccccc3)CC2)cc1	?	-27%	-7%	-2%	23µM*	-13%
COc1ccc2nc(N/C(N)=N/C(=S)Nc3c(C)cccc3C)nc(C)c2c1	16µM*	-4%	1%	-6%	21µM*	?
CC1CCCN(C(=O)Cn2ncc3c([nH]c4ccccc43)c2=O)C1 (stereo unspecified)	-2%	-7%	.	.	-19%	0%
O=C1C(Br)=C(c2ccccc2)C(c2ccccc2)=C1c1ccccc1	0.58µM*	18%	?	1%	0.92µM*	0%
Cn1c(=NC(=O)c2ccco2)sc2ccccc21	-28%	1%	-7%	-21%	?	-18%
CN1CCN(Cn2cc(/C=C/C(=O)c3ccccc3)c3ccccc32)CC1	-26%	-59%	0%	5%	?	13µM*
O=c1[nH]c2cc3c(cc2cc1CN(CCCO)Cc1nnnn1Cc1ccc(F)cc1)OCO3	?	-17%	-8%	-3%	12µM*	-11%
CCc1ccc(CNC(=O)c2cc3c(=O)n(Cc4cccs4)ccc3nc2C)cc1	18µM*	-35%	.	.	23µM*	?
C=CCn1c(-c2ccccc2)nc(=S)c2c1CCCC2	?	-19%	12%	15%	23µM*	-14%
CCOC(=O)c1ccc2c(c1)N(Cc1cccc(C(F)(F)F)c1)C(=O)c1ccccc1S2(=O)=O	?	1%	.	.	16µM*	-7%
CC1CN(C(=O)N2c3ccccc3Sc3ccccc32)CC(C)O1 (stereo unspecified)	12µM*	0%	-27%	-19%	12µM*	-29%
COCCCNC(=O)c1ccc2c(c1)N=C(C)c1c(C)ccc(C)c1S2	.	-29%	.	.	.	?
CCNc1ncc2nc(C)c(=O)n(CCOC)c2n1	-6%	.	.	.	-6%	.
